Screening data deposited in PubChem by NMMLSC.
RPL19A-GFP yeast: alters RPL19A-GFP fluorescence in TOR pathway yeast screen; S. cerevisiae RPL19A-GFP strain, flow cytometry, 3 h; stronger effect = lower value; percent response vs DMSO, % at 10 µM; hit rate 0.3% among 330,000;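 active means percent response vs DMSO below 50%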;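 further: median channel GFP fluorescence of the barcoded RPL19A-GFP strain; ratio of sample median GFP to plate DMSO average so 100% = DMSO; lower means less RPL19A-GFP as with rapamycin TOR inhibition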
MEP2-GFP yeast: modulators of TOR pathway MEP2-GFP in S. cerevisiae. hit rate 0.51% among 330,000. GFP response vs DMSO, % at 10 µM. AID 2016. S. cerevisiae MEP2-GFP strain, flow cytometry GFP, 3 h; 100% = DMSO control level;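 active means GFP response versus DMSO above a set limit, roughly screen mean plus 3 SD, cut at about 180% in these data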;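 further: median GFP fluorescence of the barcode-gated MEP2-GFP cells per well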
CIT2 TOR yeast: alters CIT2-GFP fluorescence in TOR pathway yeast screen; S. cerevisiae CIT2-GFP strain, flow cytometry, 3 h; 100 means same as DMSO wells; GFP response vs DMSO, % at 10 µM; hit rate 0.065% among 320,000; AID 2029;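 active means GFP response relative to DMSO above a set limit, near the screen mean plus 3 SD, cut at about 150% in these data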;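 further: ratio of well median GFP fluorescence to mean of DMSO wells on the plate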
AGP1-GFP MLPCN: yeast TOR pathway AGP1-GFP modulation | S. cerevisiae AGP1-GFP multiplex flow cytometry, 3 h; GFP as percent of DMSO wells | AID 2066 | hit rate 0.02% among 320,000 | GFP response vs DMSO, % at 10 µM;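 active means GFP response relative to DMSO above a set limit, near screen average plus 3 SD, cut at about 150% in these data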;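 further: median GFP channel fluorescence of the gated AGP1 strain per well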
LAP4-GFP MLPCN: modulators of TOR pathway LAP4-GFP in S. cerevisiae. GFP response vs DMSO, % at 10 µM. hit rate 0.34% among 320,000. S. cerevisiae LAP4-GFP multiplex, flow cytometry GFP, 3 h; median GFP as percent of DMSO wells. AID 2023;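 active means GFP response vs DMSO above a set limit, about the screen mean plus 3 SD, cut at about 150% in these data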
LAP4 cherry2: reconfirmed LAP4-GFP TOR pathway modulator in yeast. shares compounds with LAP4-GFP MLPCN. S. cerevisiae LAP4-GFP strain, flow cytometry GFP, 3 h. GFP response vs DMSO, % at 10 µM. hit rate 20% among 590. AID 2621;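 active means GFP signal as percent of the solvent control above about 150%, meaning raised reporter expression, limit read from the data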;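 further: ratio of well median GFP fluorescence to plate DMSO mean so 100% = DMSO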
MEP2-GFP pick2: second confirmation of modulators of TOR reporter MEP2-GFP in yeast; shares compounds with LAP4-GFP MLPCN; S. cerevisiae MEP2-GFP strain, flow cytometry GFP, 3 h; GFP response vs DMSO, % at 10 µM; hit rate 10% among 590;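 active means GFP signal above 150% of the solvent control wells, that is a rise of more than half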;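 further: median channel GFP fluorescence of all gated yeast cells per well; ratio of median GFP to plate DMSO average so 100% = DMSO level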
RPL19A GFP CP2: second confirmation of modulators of TOR reporter RPL19A-GFP in yeast; shares compounds with LAP4-GFP MLPCN; S. cerevisiae RPL19A-GFP strain, flow cytometry GFP, 3 h; stronger effect = lower value; 100% means same as DMSO wells; GFP response vs DMSO, % at 10 µM; hit rate 3% among 590;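 active means under 65% GFP response relative to DMSO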;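 further: median GFP channel fluorescence per well over the all cells gate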
CIT2 GFP CP2: second confirmation of modulators of TOR reporter CIT2-GFP in yeast | shares compounds with LAP4-GFP MLPCN | S. cerevisiae CIT2-GFP strain, flow cytometry GFP, 3 h; DMSO control wells read 100% | GFP response vs DMSO, % at 10 µM | hit rate 8% among 590 | AID 2624;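 active means GFP response vs DMSO above about 150%, limit read from the data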;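 further: median green fluorescence per well over all gated yeast cells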
AGP1-GFP pick2: reconfirmed modulator of AGP1-GFP TOR reporter in yeast | shares compounds with LAP4-GFP MLPCN | S. cerevisiae AGP1-GFP strain, flow cytometry GFP, 3 h | percent response vs DMSO, % at 10 µM | 590 tested, under 10 active;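 active means over 150 percent of DMSO response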;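 further: median GFP channel fluorescence over all cells without mother daughter split; sample median GFP divided by mean DMSO control so 100% equals DMSO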
s288c autofluor: counter-screen for compound autofluorescence in yeast s288c cells | shares compounds with LAP4-GFP MLPCN | S. cerevisiae s288c, 520 nm autofluorescence, flow cytometry, 3 h; stronger effect = higher value; zero means same as solvent-only cells | fluorescence change (kMESF span) at 33 µM | AID 2757 | 610 tested, under 10 active;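 active means fluorescence span over the dose series, or activity score, above about 33, limit read from the data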
* = called active by the depositor; x = no result given; [ ] = another dose, or the depositor's remark. The list is not random: actives were taken first. Their share in the collection is about 0.93%.

SMILES	RPL19A-GFP yeast	MEP2-GFP yeast	CIT2 TOR yeast	AGP1-GFP MLPCN	LAP4-GFP MLPCN	LAP4 cherry2	MEP2-GFP pick2	RPL19A GFP CP2	CIT2 GFP CP2	AGP1-GFP pick2	others
Cc1ccc(S(=O)(=O)ON2C(=O)c3ccccc3C2=O)c(C)c1	61	99	70	57	122	132	168*	71	122	87	s288c autofluor=1.3
CC(=O)CSc1ncnc2c1cnn2-c1ccccc1	120	183*	203*	103	149	x	x	x	x	x	s288c autofluor=0.1
N#Cc1ccc(OCC(=O)NNC(=S)NC(=O)C2CC2)cc1	104	111	108	105	104	x	x	x	x	x
CCOC(=O)N1CCN(c2ccnc3cc(Cl)ccc23)CC1	104	100	105	104	94	x	x	x	x	x
O=C(Oc1cccc2cccnc12)c1ccc(Br)o1	101	103	103	106	103	102	100	100	102	100	s288c autofluor=0.21
COc1ccc(NC(=O)CN(C)S(=O)(=O)c2cnc[nH]2)cc1Cl	97	98	98	100	104	x	x	x	x	x
Cc1ccc(CNC(=O)CSc2nc(=O)n3ccccc3n2)cc1	104	108	109	115	103	x	x	x	x	x
O=C(CS(=O)CC(=O)Nc1cccnc1)Nc1ccc(F)cc1 (configuration not stated)	102	103	98	97	95	x	x	x	x	x
Cc1ccc(C(=O)Nc2nc(-c3ccccn3)cs2)s1	110	110	109	112	108	x	x	x	x	x
CCOc1ccc(S(=O)(=O)NCc2ccncc2)cc1	104	109	106	113	97	x	x	x	x	x
O=S1(=O)C=C(Sc2nc3ccccc3s2)c2ccccc21	92	91	87	90	172*	175*	106	104	141	94	s288c autofluor=0.2
Nc1nc(NCc2ccccc2)nc(NCc2ccccc2)c1[N+](=O)[O-]	99	104	96	96	101	x	x	x	x	x
O=Cc1cccc2ccc3cccc(C(=O)O)c3c12	98	100	x	x	x	x	x	x	x	x
CCCN(CC(=O)Nc1ccccc1C)C(=O)c1ccc(-c2ccc([N+](=O)[O-])cc2)o1	70	609*	132	140	196*	101	101	99	96	102
COc1ccc2[nH]c(=O)c(CN(C(=O)c3cccnc3)c3ccc(C)cc3C)cc2c1	97	93	91	101	109	x	x	x	x	x
COc1cc(C(=O)OCC(=O)Nc2ccc(N3CCOCC3)cc2)ccc1OCC(C)C	103	103	115	106	101	x	x	x	x	x
Cc1cccc(CN2C(=O)/C(=C\c3ccc(C(=O)NCCCN4CCN(C)CC4)cc3)Oc3ccccc32)c1	91	90	71	82	164*	135	105	89	102	92
COc1cccc(/C=C/C(=O)c2c(O)cc(C)oc2=O)c1O	90	82	68	86	243*	x	x	x	x	x	s288c autofluor=0.1
